# Bioassay records from PubChem.
# CYP2C19 inhib – blocks human cytochrome P450 2C19; CYP2C19 Supersomes, luciferin-H EGE luminescence, 30 min; 96,000 compounds, 21% hits; AID 778; inhibition, % at 5 µM; P33261;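 active means CYP2C19 inhibition above a set limit at 5 µM in the primary screen, cut at about 50% in these data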
# Target sequence (P33261 whole entry, looked up): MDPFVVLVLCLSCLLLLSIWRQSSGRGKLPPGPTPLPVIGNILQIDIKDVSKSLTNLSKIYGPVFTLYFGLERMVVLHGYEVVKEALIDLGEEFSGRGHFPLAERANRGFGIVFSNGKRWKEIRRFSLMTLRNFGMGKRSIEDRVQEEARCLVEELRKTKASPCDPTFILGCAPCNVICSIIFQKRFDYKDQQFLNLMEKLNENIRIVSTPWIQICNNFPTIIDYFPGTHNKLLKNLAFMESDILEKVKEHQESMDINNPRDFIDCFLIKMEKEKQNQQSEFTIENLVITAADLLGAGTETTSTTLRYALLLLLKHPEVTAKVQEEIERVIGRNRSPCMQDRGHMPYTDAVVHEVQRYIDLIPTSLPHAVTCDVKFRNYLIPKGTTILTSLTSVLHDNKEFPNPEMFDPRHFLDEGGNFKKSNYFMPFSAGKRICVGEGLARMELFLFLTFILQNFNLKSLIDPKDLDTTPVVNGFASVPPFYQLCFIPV
# PostGolgi yeast – growth inhibition of a yeast mutant, post-Golgi transport screen; post-Golgi transport phenotypic cell assay; inhibition, % at 10 µM; 98,000 compounds, 0.9% hits; AID 739;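 further: yeast cells grown in 1536-well plates; yeast grown about 18 h at 30C before absorbance read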
# CYP2C9 activ – activators of human CYP2C9; P11712; recombinant CYP2C9, luciferin-H conversion, luminescence; hits give high values; factor 1 = untreated enzyme, 0 = blocked; activation factor at 5 µM; 96,000 compounds, 1.4% hits; AID 1024;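 active means activation factor of 2 or more for CYP2C9 at a 5 µM dose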
# CYP2C19 act – increases human CYP2C19 enzyme activity; P33261; recombinant CYP2C19, luciferin-H EGE luminescence; hits give high values; 0 = fully inhibited enzyme, 1 = untreated enzyme; activation factor at 5 µM; 96,000 tested, under 10 active; AID 1025;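 active means activation factor of at least 2 at 5 µM in the primary screen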
# PostGolgi ctrl – inhibits growth of the yeast control strain | efflux-deficient yeast background strain, growth absorbance A615, 16 h | inhibition, % at 10 µM | 98,000 compounds, 5% hits | AID 738
# CYP2C9 inh – blocks human cytochrome P450 2C9 | AID 777 | inhibition, % at 5 µM | CYP2C9 Supersomes, luciferin-H conversion, luminescence | 96,000 compounds, 20% hits | P11712;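 active means blocking of liver enzyme CYP2C9 beyond about 50% at 5 µM, limit read from the data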
# Numbers stand for hits; i = inactive; nt = not tested or not shown. An excerpt weighted towards active compounds, which were near 32% of everything screened. Unless noted, no stated cut-off is given here; in the data, active means inhibition above about 30%; inactive means the rest.
SMILES,CYP2C19 inhib,PostGolgi yeast,CYP2C9 activ,CYP2C19 act,PostGolgi ctrl,CYP2C9 inh
COc1ccc(NC(=O)c2nc[nH]c2C(=O)Nc2ccccc2C)cc1,i,i,i,i,i,i
Cc1ccc2c(c1)N(CCC(=O)NCC1COc3ccccc3O1)C(=O)CO2 (stereo not given),76,i,i,i,i,i
CCNC(=S)NCCN1CCCCC1,i,i,i,i,i,i
CCNc1nc(OCCNC(C)=O)nc(N(C)C)n1,i,i,i,i,i,i
Clc1cccc(Cl)c1Cn1c(-c2cccnc2Cl)nc2ccccc21,i,i,i,i,50.3,i
CCc1ccc2oc(=O)cc(CN3CCN(c4ccc(F)cc4)CC3)c2c1,52,i,i,i,38,i
CCN(CC)CCCNC(=O)c1nn(-c2cccc(OC)c2)c(=O)c2ccccc12,i,i,i,i,i,i
Cc1ccccc1N1CCN(Cc2cccc(C(=O)O)c2)CC1,i,i,i,i,i,i
COCC(C)n1c(SCC(=O)NCCC2=CCCCC2)nc2ccccc2c1=O (stereo not given),84,i,i,i,i,87
CCOC(=O)CCP(=O)(O)C(O)c1ccc(OC)cc1 (stereo not given),i,i,i,i,i,i
CCC(c1nnnn1C(C)C)N1CCN(C2CCCC2)CC1 (stereo not given),i,i,i,i,i,i
Cc1ccc(C(C(=O)NC2CCCCC2)N2CCN(C(=O)c3ccco3)CC2)cc1 (stereo not given),i,i,i,i,i,i
C=CCSc1nnc(NC(=O)CSc2nnc(C)s2)s1,i,i,i,i,i,i
COc1ccc(/C=N/NC(=O)c2nn(-c3ccccc3)c(=O)c3c(N)scc23)cc1,i,i,i,i,i,i
CCCn1c(SCC(=O)NC2CCCC(C)C2C)n[nH]c1=O (stereo not given),i,i,i,i,i,i
CC(=O)OC1CC(C)N(C(=O)c2ccccc2)c2ccc(C)cc21 (stereo not given),85,i,i,i,i,i
Cc1nc(C(=O)N(C)C)nn1-c1cc(Cl)cc(Cl)c1,i,i,i,i,i,i
CCN(CC)CCCN1CC(O)=C(c2nc3ccccc3s2)C1=N,i,i,i,i,i,i
COc1nc(N/N=C/c2cc3c(cc2Br)OCO3)nc(N2CCOCC2)n1,i,i,i,i,i,77
CC(C)N(Cc1nc(-c2ccc(Cl)cc2)no1)C(=O)CCC1CCCC1,i,i,i,i,35.2,i
CCc1nc(N2CCCC2)c(C#N)c2c1CCCC2,i,i,i,i,i,i
O=S(=O)(c1ccccc1)c1nc(Nc2ccccc2N2CCOCC2)sc1Cl,74.1,i,i,i,i,88.2
COc1ccc(OC)c(N(CC(=O)Nc2ccccc2)S(C)(=O)=O)c1,74,i,i,i,i,i
CCC1CC2CC(NC(C)=O)C1C2 (stereo not given),i,i,i,i,32.8,i
CCCOc1cccc(CN2CCCCC2c2cccnc2)c1 (stereo not given),92,i,i,i,i,83
